The structures appear in SMILES notation. Values joined by “and” are separate entries in the source; they are usually repeats but may differ in a detail not shown here. Equal values may be shown once. Inconclusive results are not listed. A number with no mark means an inactive call. Active and inactive are the calls of the source. Calls come from the whole dose curve; as a rule, active = well fitted activation curve with a large enough effect; inconclusive = small, poorly fitted or top-dose-only effect; inactive = no such curve, though single readings can be large or run the other way.
Potency is the fitted concentration of half-maximal effect.

Sequence of Cellular tumor antigen p53 (Homo sapiens) (P04637 whole entry, looked up): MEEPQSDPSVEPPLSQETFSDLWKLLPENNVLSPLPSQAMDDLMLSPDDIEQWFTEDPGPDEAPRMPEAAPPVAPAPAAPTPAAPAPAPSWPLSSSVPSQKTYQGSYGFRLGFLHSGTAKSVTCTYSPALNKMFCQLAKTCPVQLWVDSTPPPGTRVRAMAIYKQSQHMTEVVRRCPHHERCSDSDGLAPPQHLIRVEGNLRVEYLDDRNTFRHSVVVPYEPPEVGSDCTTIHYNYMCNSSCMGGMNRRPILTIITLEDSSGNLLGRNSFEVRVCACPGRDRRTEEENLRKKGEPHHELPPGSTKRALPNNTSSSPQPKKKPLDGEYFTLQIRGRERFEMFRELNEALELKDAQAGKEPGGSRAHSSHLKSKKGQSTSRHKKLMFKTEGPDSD

In this assay the target is Cellular tumor antigen p53 (Homo sapiens) (UniProt P04637). As to the kind of experiment: Primary qHTS for small molecule compounds that upregulate eGFP-tagged delta133p53alpha (in N-terminal) cells. (AID 2060322).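 For activation: series mostly up to about 56 µM; 0% = DMSO vehicle and 100% = reference activator.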 Note: nearly all actives have a fitted effect of over 75% in size. Conditions: NCI-H358 eGFP-delta133p53alpha fluorescence, 24 h; activation: active compounds read high. In short, it runs like this:
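NCI-H358 cells pre-induced 24 h with 10 ng/ml doxycycline to express N-terminal eGFP-delta133p53alpha, then dosed 24 h at 37C without doxycycline; fixed, Hoechst-stained, GFP intensity by laser scanning cytometry, normalized to DMSO (0%) and 57.5 uM 5-azacytidine (100%).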
With `C[C@]12CC[C@H]3[C@@H](CCC4=CC(=O)CC[C@@H]43)[C@@H]1CC[C@@H]2OC(=O)CCc1ccccc1`, the activation is 2.51%.

For `CCC(OC(C)=O)C(CC(C)NC)(c1ccccc1)c1ccccc1` (stereo not given), the Potency is 28.5 µM (active). For `FC(F)(F)c1cccc(C2=CCN(CCc3ccc4ccccc4c3)CC2)c1`, the activation was -5.08%. For `C[C@]12COC(=O)C[C@@H]1CC[C@@H]1[C@H]2CC[C@@]2(C)[C@H]1CC[C@]2(C)O`, the activation is -15.3%. Consider `C[N+]1(CCF)[C@@H]2CC[C@H]1CC(OC(=O)C(O)(c1ccccc1)c1ccccc1)C2` (stereo not given in full), for which the activation was 5.08%. Turning to `CN(C)C(=O)Oc1cc(OC(=O)N(C)C)cc(C(O)CNC(C)(C)C)c1` (stereo not given), the activation was -17.6%. On to `Nc1ccccc1`, for which the activation was -8.47%.

Consider `N#C[C@H](O[C@@H]1O[C@H](CO[C@@H]2O[C@H](CO)[C@H](O)[C@H](O)[C@H]2O)[C@H](O)[C@H](O)[C@H]1O)c1ccccc1`, for which the activation was 6.64%. Take `CCOP(=S)(OCC)O/N=C(\C#N)c1ccccc1`: the activation was -18.6%.

Regarding `Cc1ccc(-c2nc3ccc(C)cn3c2CC(=O)N(C)C)cc1`, the activation is -32.2%. On to `OC(O)C(Cl)(Cl)Cl`, for which the activation was -29.9%.

As for `CC(C)=CC1C(C(=O)OCc2cccc(Oc3ccccc3)c2)C1(C)C` (stereo not given), the activation is 25.4%. The same measure, in the same setting: the same measure for `Clc1ccc(CCC(Cn2ccnc2)Sc2c(Cl)cccc2Cl)cc1` (stereo not given): 18.6% and -21.6%; for `NC(=O)CS(=O)C(c1ccccc1)c1ccccc1` (stereo not given): -6.21%. On to `c1ccc(CN2CCNCC2)cc1`, for which the activation was 15.3%.

The record behind these values is PubChem BioAssay (NCATS).
